# High-throughput results from PubChem BioAssay.
# The sample as a whole holds a higher share of hits than the screen did.
# L3MBTL1 inh: qHTS Assay for the Inhibitors of L3MBTL1; Lethal(3)malignant brain tumor-like protein 1 (Homo sapiens), Q9Y468; AlphaScreen L3MBTL1–H3K9me1 peptide binding; Potency, µM (highest dose often 57.1 µM), for inactives: at the highest dose activity, negative = inhibition, hits mostly inhibitors; 230,000 tested, 0.66% active; note: nearly all actives have a fitted effect of over 60% in size
#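 AlphaScreen assay: L3MBTL1 (50 nM final) was preincubated 30 min at room temperature with biotinylated H3(1-15)K9me1 peptide (75 nM final), then 30 min with library compounds; streptavidin donor and nickel chelate acceptor beads (10 ug/mL final) added, 30 min dark.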
# BLM helicase inh: qHTS Assay for Inhibitors of Bloom's syndrome helicase (BLM); Potency, µM (titrated, usually from 56.1 µM), for inactives: at the highest dose activity change, negative = inhibition, most hits filed as inhibitors; RecQ-like DNA helicase BLM (Homo sapiens), P54132; 350,000 tested, 0.2% active; recombinant BLM DNA unwinding, fluorescence dequenching;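 note: plate controls were vehicle for no effect and no enzyme for full effect; nearly all actives have a fitted effect of over 35% in size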
# KDM4E inh: qHTS Assay for Inhibitors of Human Jumonji Domain Containing 2E (JMJD2E); Lysine-specific demethylase 4E (Homo sapiens), B2RXH2; JMJD2E catalytic domain, FDH-coupled NADH fluorescence (FDH is formaldehyde dehydrogenase); Potency, µM (titrated, usually from 57.1 µM), for inactives: at the highest dose activity change, negative = inhibition, hits mostly inhibitors; 230,000 tested, 1.6% active; AID 2147, 2009; active = well fitted inhibition curve with a large enough effect, not every such curve was filed as active; inconclusive = small, poorly fitted or top-dose-only effect, or another doubt; inactive = no such curve, though single readings can be large or run the other way;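 note: 0% = wells with enzyme and -100% = buffer wells without enzyme; nearly all actives have a fitted effect of over 50% in size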
# Target sequence (B2RXH2 1-337 limits assumed): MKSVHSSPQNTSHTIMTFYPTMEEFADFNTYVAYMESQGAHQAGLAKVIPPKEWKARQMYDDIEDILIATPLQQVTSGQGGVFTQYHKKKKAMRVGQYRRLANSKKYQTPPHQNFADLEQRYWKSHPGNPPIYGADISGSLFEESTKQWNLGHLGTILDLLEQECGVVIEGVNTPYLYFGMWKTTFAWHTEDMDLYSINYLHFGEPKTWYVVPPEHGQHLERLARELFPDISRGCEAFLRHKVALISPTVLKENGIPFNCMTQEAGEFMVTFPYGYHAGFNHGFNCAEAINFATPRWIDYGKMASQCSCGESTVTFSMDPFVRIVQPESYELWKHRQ
# RECQ1 helicase: qHTS Assay for Inhibitors of RecQ-Like Dna Helicase 1 (RECQ1); RECQ1 DNA unwinding, red fluorescence kinetic read; Potency, µM (titrated, usually from 57.3 µM), for the others: top-dose activity, negative = inhibition, most hits filed as inhibitors; 240,000 tested, 0.54% active; AID 2549, 2010;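 note: plate controls were vehicle for no effect and no enzyme for full effect; nearly all actives have a fitted effect of over 30% in size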
#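 50 nM RECQ1T1 preincubated 15 min with compound in Tris pH 8.0 buffer with MgCl2, DTT, Tween-20 and 2.5 ug/ml poly(dI-dC); started with 200 nM TAMRA/BHQ-2 forked duplex and 2 mM ATP. Unwinding read as fluorescence (525/598 nm), two reads 2 h apart.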
# APEX1 inh: qHTS Assay for Inhibitors of the Human Apurinic/apyrimidinic Endonuclease 1 (APE1) | 350,000 tested, 0.35% active | DNA repair nuclease/redox regulator APEX1 (Homo sapiens), P27695 | Potency, µM (titrated, usually from 65.8 µM), without a hit: at the highest dose activity change, negative = inhibition, usual class: inhibitors | AID 2517, 2012 | recombinant APE1, TAMRA/BHQ-2 abasic DNA cleavage fluorescence;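 note: plate controls were vehicle for no effect and reference inhibitor for full effect; nearly all actives have a fitted effect of over 55% in size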
# Target sequence (P27695 whole entry, looked up): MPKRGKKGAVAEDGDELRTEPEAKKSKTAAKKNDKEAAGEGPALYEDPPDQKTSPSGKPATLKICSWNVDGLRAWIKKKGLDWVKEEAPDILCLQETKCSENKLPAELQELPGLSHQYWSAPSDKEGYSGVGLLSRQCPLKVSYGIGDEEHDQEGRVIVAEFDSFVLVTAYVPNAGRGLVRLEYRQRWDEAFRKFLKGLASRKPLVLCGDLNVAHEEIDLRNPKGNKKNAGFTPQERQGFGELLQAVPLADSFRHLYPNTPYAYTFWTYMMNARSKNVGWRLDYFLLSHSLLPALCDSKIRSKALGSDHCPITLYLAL
#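 0.75 nM APE1 + cpd, 15 min RT; start w/ 50 nM TAMRA/BHQ-2 THF-abasic dsDNA; kinetic fluor 525/598 nm ×3 reads @60 s; Δ(read3−read1); normalized to DMSO and NSC13755 control wells.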
# The depositor's hits bear a star; i = inactive; ? = inconclusive; nt = no result given; [ ] = remark or other dose. Unless noted, calls come from the whole dose curve; as a rule, active = well fitted curve in the direction sought with a large enough effect; inconclusive = small, poorly fitted or top-dose-only effect, or another doubt; inactive = no such curve, though single readings can be large; an effect the other way counts as inactive or inconclusive. Unless noted, % is set by controls: 0 for no effect and ±100 for the full control effect; potency is the fitted concentration of half-maximal effect.
SMILES,L3MBTL1 inh,BLM helicase inh,KDM4E inh,RECQ1 helicase,APEX1 inh
O=C(NC1CCCCC1)n1c(=O)oc2ccccc21,-3%,1%,3%,-5%,8%
CCOC(=O)c1sc2ncn(CC(=O)Nc3cccc(C)c3)c(=O)c2c1C,nt,-4%,nt,nt,nt
COc1cccc(NS(=O)(=O)c2ccc3c(c2)C2C=CCC2C(c2ccc(C(=O)O)cc2)N3)c1 (centres undefined),10µM*,-22%,?,-9%,-5%
CC1(C)CC(=O)C(C=Nc2ccc3c(c2)OCO3)=C(O)C1,nt,0%,?,1%,?
COc1ccc(CN(CC(=O)NCc2ccc3c(c2)OCO3)C(=O)c2csnn2)cc1,nt,-3%,nt,nt,2%
Cc1ccc(NC(=O)c2cc(-c3ccco3)nc3ccccc23)cc1S(=O)(=O)N1CCOCC1,-8%,-19%,16µM*,?,?
CC1NC(=O)NC1CCCCCC(=O)NCCc1ccccc1 (centres undefined),1.4µM*,1%,-6%,-14%,-4%
O=c1[nH]c(=O)n([C@@H]2O[C@H](CO)[C@@H](O)[C@H]2O)cc1Br,nt,2%,1%,i,15%
C=CCn1c(NC(=O)c2ccccc2Cl)c(C#N)c2nc3ccccc3nc21,?,1µM*,?,?,-5%
Cc1sc(N)nc1-c1c(C)n(C)c2ccccc12,nt,-4%,nt,nt,32%
O=C1c2ccccc2NC(c2cccc(F)c2)N1Cc1ccco1 (centres undefined),4.5µM*,?,?,-19%,7.9µM*
O=C1C(Nc2ccc(O)cc2)=C/C(=N/S(=O)(=O)c2cccs2)c2ccccc21,13µM*,?,25%,-6%,?
CCOC(=O)CCCCC(=O)c1[nH]c(=O)[nH]c1CSc1nc(C)cc(C)n1,-12%,-1%,-3%,-3%,2%
COc1ccc2[nH]c(=O)c(CN(C3CCCCC3)C(c3nnnn3Cc3ccco3)C(C)C)cc2c1 (centres undefined),?,-20%,?,28µM*,-1%
Cc1nnc(NC(=O)C2CCN(S(=O)(=O)c3cc([N+](=O)[O-])ccc3Cl)CC2)o1,25µM*,nt,nt,nt,-7%
Cc1ccc(-n2nc(C)c3c2OC(N)=C(C#N)C3c2ccc(F)cc2)cc1 (centres undefined),nt,-2%,-5%,4%,-1%
C/C(=N/NC(=O)c1ccncc1)C1=C(O)CC(C)(C)CC1=O,-1%,1%,14µM*,-6%,-4%
O=C(O)c1cc(N/N=C/c2ccc(OCc3ccccc3)cc2)ccc1Cl,?,-10%,-3%,0%,-1%
O=c1c(/C=C(\O)c2ccc(F)cc2)nc2ccccc2n1-c1ccccc1,nt,-5%,28µM*,-8%,-1%
NS(=O)(=O)c1cc(C(=O)NC2CCSc3ccccc32)ccc1Cl (centres undefined),nt,8.9µM*,nt,nt,0.12µM*
COc1cccc(NC(=O)C2CC2(c2cccc(OC)c2)c2cccc(OC)c2)c1 (centres undefined),-1%,-2%,-6%,0%,0%
O=C(c1ccco1)N(Cc1ccccc1)Cc1ccccn1,?,4%,-2%,i,7%
CC[C@]12c3[nH]c4cc(CCC(=O)N(C)C)ccc4c3CCN1C(=O)[C@@H](CC(=O)NC/C=C(\C)CCC=C(C)C)C[C@@H]2C(=O)N1CCN(C(=O)c2ccco2)CC1,3%,nt,nt,nt,2%
COc1cc(OC)cc(C(=O)NCC(=O)OCC(=O)Nc2ccc(C)c(S(=O)(=O)N3CCOCC3)c2)c1,-10%,nt,nt,nt,-13%
COc1ccccc1N1CCN(c2nnc(-c3ccc(F)cc3)c3ccccc23)CC1,-6%,-6%,-4%,i,-2%
SMILES,L3MBTL1 inh,BLM helicase inh,KDM4E inh,RECQ1 helicase,APEX1 inh
CCC(Nc1ccc(-c2nc(-c3ccccn3)no2)cc1[N+](=O)[O-])c1ccccc1 (centres undefined),nt,-4%,nt,nt,nt
C/C(=N\NC(=O)CSCc1ccccc1Cl)c1cc(O)ccc1O,-29%,-21%,4.5µM*,22%,-7%
C(=N\Nc1nc(-c2ccccn2)nc2ccccc12)/c1ccccc1,-6%,-1%,8.9µM*,i,-1%
Cc1[nH]c(=O)[nH]c1C(=O)CCCCC(=O)OCC(=O)Nc1ccccn1,0.71µM*,2%,2%,0%,0%
Cn1c(=O)c(C(=O)COC(=O)c2cc(-c3ccco3)nc3ccccc23)c(N)n(Cc2ccccc2)c1=O,?,?,?,32µM*,?
c1ccc(-c2ccccc2OCCCN2CCCCCC2)cc1,-6%,20%,?,i,-4%
Cc1ccc2[nH]c(C)c(CC(=O)O)c2c1,nt,-4%,22µM*,i,13%
Cc1ccc(OCCN2CCN(CC(O)Cn3c4ccccc4c4ccccc43)CC2)cc1 (centres undefined),?,0%,8.9µM*,-5%,-3%
CCc1ccc(-c2[nH]nc3nc(-c4ccc(OC)cc4)cc(C(=O)NCCc4ccc(OC)c(OC)c4)c23)cc1,nt,-6%,nt,nt,nt
CN1c2ccccc2C(C)(C)C12C=Nc1c(ccc3ccccc13)O2 (centres undefined),?,-10%,25µM*,i,-7%
O=C(CSc1nc2c(c(=O)[nH]1)CCCC2)Nc1ccccc1C(F)(F)F,nt,-2%,nt,nt,nt
CN(Cc1ccco1)c1ccnc(-c2ccoc2)n1,nt,-5%,25µM*,-12%,9%
O=[N+]([O-])c1cc(CN2CCN(c3ccccc3)CC2)c(O)c2ncccc12,4µM*,-1%,19%,i,-8%
Cc1csc2nc(COC(=O)COc3ccccc3F)cc(=O)n12,nt,2%,nt,nt,nt
COc1ccc2c(c1)[N+](C)(C)C(C)(C)C=C2C,nt,13%,20µM*,-4%,3%
COc1ccccc1NC(=S)NNC(=O)c1nn(C)cc1Cl,7%,1%,10µM*,-1%,-9%
O=C(O)C(O)c1ccco1 (centres undefined),5µM*,?,9%,-11%,2%
CCn1c(SCC(=O)Nc2ccccc2C(=O)OC)nnc1-c1cccc(C)c1,nt,-2%,5%,i,25%
Clc1cccc(-c2ccc(CNCc3ccccn3)o2)c1,22µM*,2%,nt,nt,21%
COC(=O)c1ccc(COc2ccc(/C=N/Nc3cccc(C(=O)O)c3)cc2)cc1,25µM*,0%,-29%,i,?
Cn1cc(C(=O)Nc2cccc(F)c2)cn1,6%,2%,5%,i,-4%
NC(=O)c1cc[n+](CC(=O)c2ccc(NC(=O)c3ccccc3)cc2)cc1,-1%,4%,13µM*,i,3%
CCn1c(CNC(=O)c2ccc(Cl)cc2)nnc1SCC(=O)NC1=NCCS1,nt,-1%,nt,nt,32%
CCn1c2ccccc2c2cc(C3N=C(N)Nc4nc5ccccc5n43)ccc21 (centres undefined),-6%,2%,-3%,-12%,-1%
COc1cc2c3nnc(-c4ccc(F)cc4)c-3cn(Cc3ccccc3F)c2cc1OC,nt,2%,?,-1%,6%
